Results: publication PMC5540273 (PLoS ONE, 2017)

How the values were obtained:
Conditions in all cases: concentration: 1 μM,replicates: in singlicate; n = 1
[1] = test system: JAK1(JH2domain-pseudokinase)
[2] = test system: JAK2(JH1domain-catalytic)
[3] = test system: JAK3(JH1domain-catalytic)
[4] = test system: T1, JNK1
T1 construct: gene MAPK8

[5] = test system: T2, JNK2
T2 construct: gene MAPK9

[6] = test system: T3, JNK3
T3 construct: gene MAPK10

[7] = test system: KIT-autoinhibited
[8] = test system: KIT
[9] = test system: LATS1
[10] = test system: LATS2
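Note: KINOMEscan kinase panel screen.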

Compound | %Inh [1] [%] | %Inh [2] [%] | %Inh [3] [%] | %Inh [4] [%] | %Inh [5] [%] | %Inh [6] [%] | %Inh [7] [%] | %Inh [8] [%] | %Inh [9] [%] | %Inh [10] [%]
CS(=O)(=O)c1cccc(CNc2nc(Nc3ccc4c(c3)[C@@H]3C[C@@H]4CNC3=O)ncc2C(F)(F)F)c1 | 91.1 | 98.4 | 100 | 38 | 30 | 46 | 39 | 42 | 24 | 45
O=C(NCC1CC1)c1ccc(-c2cc(C(=O)NC3CC3)ccc2F)cc1 [GW810445] | 0 | 12 | 0 | 0 | 0 | 0 | 0 | 0 | 0 | 0
COc1cccc(OC)c1C(=O)Nc1cccc(-c2nn3ccccc3c2-c2ccnc(Nc3cccc(F)c3)n2)c1 [GSK361065] | 4 | 3 | 0 | 44 | 0 | 0 | 11 | 90.9 | 6 | 10
Cl.c1ccc(Oc2ccc(Nc3ccnc4cc(-c5ccc(CN6CCNCC6)o5)ccc34)cc2)nc1 [GW567142] | 17 | 100 | 0 | 0 | 3 | 0 | 10 | 87 | 0 | 0
N#Cc1cccc(C(=O)NC2CCN(c3ccnc(Nc4ccc(F)cc4)n3)C2)c1 (stereo not drawn) [GSK1379708] | 0 | 16 | 0 | 26 | 34 | 17 | 0 | 9 | 0 | 0
Cn1ccc2ncnc(Oc3ccc(NC(=O)Nc4ccnc(C(F)(F)F)c4)c(Cl)c3)c21 | 1 | 0 | 2 | 0 | 0 | 0 | 22 | 99.8 | 11 | 0
Cc1ccn2nc(-c3ccc(F)cc3)c(-c3ccncc3)c2c1.Cl [GW457859] | 75 | 50 | 0 | 43 | 91.4 | 93.4 | 0 | 26 | 2 | 0
CCn1c(-c2nonc2N)nc2cncc(Br)c21 [SB-738004] | 0 | 34 | 62 | 0 | 0 | 2 | 55 | 32 | 0 | 79
FC(F)(F)c1cc(Br)cc(Nc2nccc(-c3cnn4ncccc34)n2)c1 [GW810578] | 80 | 0 | 0 | 0 | 5 | 1 | 63 | 100 | 0 | 6
O=C(Nc1cccc(Oc2ccc3nccn3n2)c1)Nc1cccc(C(F)(F)F)c1 | 0 | 9 | 25 | 0 | 0 | 0 | 68 | 100 | 0 | 0
CN(c1ccccc1CNc1nc(Nc2ccc3c(c2)CC(=O)N3)ncc1C(F)(F)F)S(C)(=O)=O | 66 | 98.6 | 99.2 | 64 | 66 | 63 | 0 | 38 | 65 | 76
CC(=O)c1c(-c2ccncc2)[nH]c(-c2ccncc2)c1C [GW493036] | 0 | 20 | 0 | 25 | 8 | 11 | 0 | 0 | 7 | 4
Cn1ccc2ncnc(Oc3ccc(NC(=O)Nc4cncc(C(F)(F)F)c4)c(Cl)c3)c21 | 0 | 0 | 0 | 0 | 0 | 0 | 17 | 99.9 | 0 | 0
Cl.Nc1n[nH]c2cc(-c3ccccn3)ccc12 [GSK2189892] | 14 | 31 | 0 | 0 | 0 | 0 | 0 | 4 | 0 | 9
CN(c1ccc2c(c1)nc(NCc1ccc(F)cc1)n2C)c1ccnc(Nc2ccc(CS(C)(=O)=O)cc2)n1.Cl [GW813244] | 56 | 54 | 100 | 42 | 39 | 0 | 69 | 99.9 | 10 | 0
CCNCC(Cc1ccccc1)NC(=O)c1cc(Br)c(-c2ccnc3[nH]ccc23)s1.Cl.Cl (stereo not drawn) [GSK1383280] | 0 | 82 | 87 | 33 | 10 | 1 | 0 | 50 | 43 | 82
CCCC(=O)Nc1n[nH]c2ncccc12 [SB-601436] | 4 | 18 | 0 | 20 | 6 | 1 | 0 | 0 | 40 | 0
C[C@@H](Oc1cc(-n2cnc3ccc(-c4ccncc4)cc32)sc1C(N)=O)c1ccccc1Cl [GSK483724] | 0 | 19 | 0 | 45 | 27 | 18 | 6 | 36 | 3 | 54
CC(=O)Nc1nc2cnc(Nc3cc(NC(=O)c4cccc(CC(C)(C)C#N)c4)ccc3C)nc2s1 | 25 | 0 | 0 | 33 | 41 | 43 | 36 | 100 | 7 | 47
COc1cc2c(Nc3ccc(NC(=O)c4ccccc4)cc3)ncnc2cc1OCCCN1CCOCC1 [GSK301329] | 0 | 0 | 0 | 0 | 19 | 12 | 41 | 99.1 | 0 | 0
Cc1ccc(C(=O)Nc2ccc(Oc3ccc4nc(NC(=O)C5CC5)cn4c3)c(F)c2)c(=O)n1-c1ccccc1 | 0 | 81 | 15 | 0 | 0 | 0 | 24 | 100 | 14 | 0
Cc1ccc2c(-c3ccnc(Nc4ccc(C(F)(F)F)cc4)n3)cnn2n1 [GW819776] | 57 | 29 | 0 | 91.5 | 53 | 78 | 34 | 78 | 0 | 0
COc1ccc(Nc2nccc(N3CCC(NC(=O)c4cccc(C#N)c4)C3)n2)cc1 (stereo not drawn) [GSK1379730] | 0 | 12 | 0 | 15 | 16 | 10 | 0 | 0 | 0 | 0
CC(C)c1nc(-c2cccc(NS(=O)(=O)c3ccccc3)c2)c(-c2ccnc(Nc3ccc4c(c3)CN(C)CC4)n2)s1 [GSK1649598] | 0 | 20 | 75 | 84 | 87 | 94 | 21 | 99.9 | 6 | 27
Cc1n[nH]c2cc(Nc3ccnc(Nc4cccc(CN5CCOCC5)c4)n3)ccc12 [GW682569] | 98.8 | 99.4 | 79 | 96.2 | 58 | 85 | 28 | 97.7 | 0 | 0
Nc1nccc(-c2ccc3c(N)n[nH]c3c2)n1 [GSK1034945] | 29 | 17 | 14 | 20 | 10 | 0 | 0 | 6 | 0 | 0
COC(=O)c1cccc(NC(=O)NC2CCN(c3ccnc(Nc4cc(OC)c(OC)c(OC)c4)n3)C2)c1 (stereo not drawn) [GSK1379767] | 13 | 82 | 0 | 16 | 20 | 28 | 0 | 77 | 0 | 17
O=C(NOCC1CC1)c1cc(Br)c(F)c(F)c1Nc1ccc(I)cc1Cl | 39 | 0 | 0 | 12 | 0 | 0 | 0 | 13 | 14 | 0
CC(C)S(=O)(=O)N1CCN(Cc2ccc3c(c2)nc(NC(=O)c2ccsc2)n3C[C@H](O)c2ccccc2)CC1 [GW635815] | 0 | 77 | 54 | 19 | 10 | 15 | 20 | 87 | 0 | 0
OCCn1cc(-c2cnc3nnn(Cc4ccc5ncccc5c4)c3n2)cn1 | 10 | 0 | 0 | 10 | 0 | 0 | 0 | 0 | 0 | 24
